# Assay results taken from PubChem BioAssay (Tox21).
# Where “and” joins values, the source holds several entries; their conditions need not be identical. Equal values may be shown once. Records with an inconclusive call do not appear. Where a call stands in place of a potency, no number is given. Calls of active or inactive are those of the source. Calls come from the whole dose curve.
# Test: qHTS assay for small molecules that induce genotoxicity in human embryonic kidney cells expressing luciferase-tagged ATAD5 - cell viability (AID 651634); note: nearly all actives have a fitted effect of over 25% in size
# Settings: HEK293T ATAD5-luc cells viability, CellTiter-Fluor, 15.5 h; series mostly up to 83.3 µM
# Outline: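 Seeding of 2,000 HEK293T ATAD5-luciferase cells per well preceded pin-tool compound transfer. Plates sat 15.5 hr at 37C under 5% CO2, then fluorescence was read after 30 min with CellTiter-Fluor.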
# Potency is the fitted concentration of half-maximal effect.
row,Compound,Potency
1,Fc1ccc(Oc2ccnc3cc(Cl)cc(Cl)c23)cc1,inactive
2,CCCCCCCCc1ccc(O)cc1,inactive
3,O=C(O)C1C2CCC(O2)C1C(=O)O (centres undefined),inactive
4,CC(C)C1CCC(Cc2ccc(Cl)cc2)C1(O)Cn1cncn1 (centres undefined),53.9 µM (active)
5,ClC1=C(Cl)[C@]2(Cl)[C@H]3[C@H]([C@H]4C=C[C@H]3C4)[C@@]1(Cl)C2(Cl)Cl,inactive
6,CN(C)C(=S)S,inactive
7,CC(C)[C@H](C(=O)OC(C#N)c1cccc(Oc2ccccc2)c1)c1ccc(OC(F)F)cc1 (some centres undefined),inactive
8,CN(C)c1ccc(N=Nc2ccccc2)cc1,68.7 µM (active)
9,N#CC(Cl)Cl,inactive
10,CC1(c2ccc(Oc3ccccc3)cc2)OC(=O)N(Nc2ccccc2)C1=O (centres undefined),inactive
11,C[C@@H]1CC[C@@]2(OC1)O[C@H]1[C@@H](O)[C@H]3[C@@H]4CC[C@H]5C[C@@H](O[C@@H]6O[C@H](CO)[C@H](O[C@@H]7O[C@H](CO)[C@@H](O)[C@H](O[C@@H]8OC[C@@H](O)[C@H](O)[C@H]8O)[C@H]7O[C@@H]7O[C@H](CO)[C@@H](O)[C@H](O[C@@H]8O[C@H](CO)[C@@H](O)[C@H](O)[C@H]8O)[C@H]7O)[C@H](O)[C@H]6O)[C@H](O)C[C@]5(C)[C@H]4CC[C@]3(C)[C@H]1[C@@H]2C,64.9 µM (active)
12,[Hg+2].[I-].[I-],61.1 µM (active)
13,C=CC(=O)OCCCCOC(=O)C=C,54.5 µM (active)
14,C[C@H]1CC[C@@H]2[C@@H](C)[C@H]3[C@H](C[C@H]4[C@@H]5CC=C6CC(O[C@@H]7O[C@H](CO)[C@H](O)[C@H](O[C@@H]8O[C@H](CO)[C@@H](O)[C@H](O)[C@H]8O)[C@H]7O[C@H]7O[C@@H](C)[C@H](O)[C@@H](O)[C@H]7O)CC[C@]6(C)[C@H]5CC[C@]34C)N2C1 (some centres undefined),26.6 µM (active) and 63.1 µM (active)
